{"source": "the supplement of paper PMC11001985", "note": "Values without a mark were called inactive."}
{"compound": "C#CCNC(=O)CCSSCCC(=O)NCCc1ccc(C=O)c(C=O)c1", "test": "lysine labeling ratio R10:1 (500 µM / 50 µM probe), SILAC-ABPP in living cells; higher = lower intrinsic lysine reactivity toward the probe, active = 2 or less", "details": "HeLa; probe concentrations 500 vs 50 µM", "experimental": "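Living HeLa cells (SILAC light/heavy) in PBS at room temperature were labeled with 50 µM versus 500 µM of the lysine-reactive, reductant-cleavable probe OPA-S-S-alkyne (SILAC labeling time not stated). Probe-modified peptides were CuAAC-biotinylated, captured on neutravidin and eluted with DTT/IAA, then quantified by LC-MS/MS. R = median peptide ratio per lysine (500/50 µM), combined over 3 forward and 3 reverse SILAC replicates. Ratios are capped at 20; R < 2 = hyper-reactive.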"}
{"target": "PGRMC1 (lysine site: K105) (UniProt O00264)", "sequence (O00264 whole entry)": "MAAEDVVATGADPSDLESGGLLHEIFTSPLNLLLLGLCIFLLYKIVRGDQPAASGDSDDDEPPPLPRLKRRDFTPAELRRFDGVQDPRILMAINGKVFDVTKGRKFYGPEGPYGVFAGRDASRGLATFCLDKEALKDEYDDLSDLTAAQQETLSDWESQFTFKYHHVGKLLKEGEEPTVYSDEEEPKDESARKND", "lysine labeling ratio R10:1": 2.63}
{"target": "RALA (lysine site: K143) (UniProt P11233)", "lysine labeling ratio R10:1": 2.44}
{"target": "B2M (lysine site: K114) (UniProt P61769)", "lysine labeling ratio R10:1": 15.6}
{"target": "HNRNPA1 (lysine site: K113) (UniProt P09651)", "lysine labeling ratio R10:1": 4.81}
{"target": "SLC44A1 (lysine site: K75) (UniProt Q8WWI5)", "lysine labeling ratio R10:1": 2.45}
{"target": "UniProt Q15149 (lysine site: K4348)", "sequence (Q15149 whole entry)": "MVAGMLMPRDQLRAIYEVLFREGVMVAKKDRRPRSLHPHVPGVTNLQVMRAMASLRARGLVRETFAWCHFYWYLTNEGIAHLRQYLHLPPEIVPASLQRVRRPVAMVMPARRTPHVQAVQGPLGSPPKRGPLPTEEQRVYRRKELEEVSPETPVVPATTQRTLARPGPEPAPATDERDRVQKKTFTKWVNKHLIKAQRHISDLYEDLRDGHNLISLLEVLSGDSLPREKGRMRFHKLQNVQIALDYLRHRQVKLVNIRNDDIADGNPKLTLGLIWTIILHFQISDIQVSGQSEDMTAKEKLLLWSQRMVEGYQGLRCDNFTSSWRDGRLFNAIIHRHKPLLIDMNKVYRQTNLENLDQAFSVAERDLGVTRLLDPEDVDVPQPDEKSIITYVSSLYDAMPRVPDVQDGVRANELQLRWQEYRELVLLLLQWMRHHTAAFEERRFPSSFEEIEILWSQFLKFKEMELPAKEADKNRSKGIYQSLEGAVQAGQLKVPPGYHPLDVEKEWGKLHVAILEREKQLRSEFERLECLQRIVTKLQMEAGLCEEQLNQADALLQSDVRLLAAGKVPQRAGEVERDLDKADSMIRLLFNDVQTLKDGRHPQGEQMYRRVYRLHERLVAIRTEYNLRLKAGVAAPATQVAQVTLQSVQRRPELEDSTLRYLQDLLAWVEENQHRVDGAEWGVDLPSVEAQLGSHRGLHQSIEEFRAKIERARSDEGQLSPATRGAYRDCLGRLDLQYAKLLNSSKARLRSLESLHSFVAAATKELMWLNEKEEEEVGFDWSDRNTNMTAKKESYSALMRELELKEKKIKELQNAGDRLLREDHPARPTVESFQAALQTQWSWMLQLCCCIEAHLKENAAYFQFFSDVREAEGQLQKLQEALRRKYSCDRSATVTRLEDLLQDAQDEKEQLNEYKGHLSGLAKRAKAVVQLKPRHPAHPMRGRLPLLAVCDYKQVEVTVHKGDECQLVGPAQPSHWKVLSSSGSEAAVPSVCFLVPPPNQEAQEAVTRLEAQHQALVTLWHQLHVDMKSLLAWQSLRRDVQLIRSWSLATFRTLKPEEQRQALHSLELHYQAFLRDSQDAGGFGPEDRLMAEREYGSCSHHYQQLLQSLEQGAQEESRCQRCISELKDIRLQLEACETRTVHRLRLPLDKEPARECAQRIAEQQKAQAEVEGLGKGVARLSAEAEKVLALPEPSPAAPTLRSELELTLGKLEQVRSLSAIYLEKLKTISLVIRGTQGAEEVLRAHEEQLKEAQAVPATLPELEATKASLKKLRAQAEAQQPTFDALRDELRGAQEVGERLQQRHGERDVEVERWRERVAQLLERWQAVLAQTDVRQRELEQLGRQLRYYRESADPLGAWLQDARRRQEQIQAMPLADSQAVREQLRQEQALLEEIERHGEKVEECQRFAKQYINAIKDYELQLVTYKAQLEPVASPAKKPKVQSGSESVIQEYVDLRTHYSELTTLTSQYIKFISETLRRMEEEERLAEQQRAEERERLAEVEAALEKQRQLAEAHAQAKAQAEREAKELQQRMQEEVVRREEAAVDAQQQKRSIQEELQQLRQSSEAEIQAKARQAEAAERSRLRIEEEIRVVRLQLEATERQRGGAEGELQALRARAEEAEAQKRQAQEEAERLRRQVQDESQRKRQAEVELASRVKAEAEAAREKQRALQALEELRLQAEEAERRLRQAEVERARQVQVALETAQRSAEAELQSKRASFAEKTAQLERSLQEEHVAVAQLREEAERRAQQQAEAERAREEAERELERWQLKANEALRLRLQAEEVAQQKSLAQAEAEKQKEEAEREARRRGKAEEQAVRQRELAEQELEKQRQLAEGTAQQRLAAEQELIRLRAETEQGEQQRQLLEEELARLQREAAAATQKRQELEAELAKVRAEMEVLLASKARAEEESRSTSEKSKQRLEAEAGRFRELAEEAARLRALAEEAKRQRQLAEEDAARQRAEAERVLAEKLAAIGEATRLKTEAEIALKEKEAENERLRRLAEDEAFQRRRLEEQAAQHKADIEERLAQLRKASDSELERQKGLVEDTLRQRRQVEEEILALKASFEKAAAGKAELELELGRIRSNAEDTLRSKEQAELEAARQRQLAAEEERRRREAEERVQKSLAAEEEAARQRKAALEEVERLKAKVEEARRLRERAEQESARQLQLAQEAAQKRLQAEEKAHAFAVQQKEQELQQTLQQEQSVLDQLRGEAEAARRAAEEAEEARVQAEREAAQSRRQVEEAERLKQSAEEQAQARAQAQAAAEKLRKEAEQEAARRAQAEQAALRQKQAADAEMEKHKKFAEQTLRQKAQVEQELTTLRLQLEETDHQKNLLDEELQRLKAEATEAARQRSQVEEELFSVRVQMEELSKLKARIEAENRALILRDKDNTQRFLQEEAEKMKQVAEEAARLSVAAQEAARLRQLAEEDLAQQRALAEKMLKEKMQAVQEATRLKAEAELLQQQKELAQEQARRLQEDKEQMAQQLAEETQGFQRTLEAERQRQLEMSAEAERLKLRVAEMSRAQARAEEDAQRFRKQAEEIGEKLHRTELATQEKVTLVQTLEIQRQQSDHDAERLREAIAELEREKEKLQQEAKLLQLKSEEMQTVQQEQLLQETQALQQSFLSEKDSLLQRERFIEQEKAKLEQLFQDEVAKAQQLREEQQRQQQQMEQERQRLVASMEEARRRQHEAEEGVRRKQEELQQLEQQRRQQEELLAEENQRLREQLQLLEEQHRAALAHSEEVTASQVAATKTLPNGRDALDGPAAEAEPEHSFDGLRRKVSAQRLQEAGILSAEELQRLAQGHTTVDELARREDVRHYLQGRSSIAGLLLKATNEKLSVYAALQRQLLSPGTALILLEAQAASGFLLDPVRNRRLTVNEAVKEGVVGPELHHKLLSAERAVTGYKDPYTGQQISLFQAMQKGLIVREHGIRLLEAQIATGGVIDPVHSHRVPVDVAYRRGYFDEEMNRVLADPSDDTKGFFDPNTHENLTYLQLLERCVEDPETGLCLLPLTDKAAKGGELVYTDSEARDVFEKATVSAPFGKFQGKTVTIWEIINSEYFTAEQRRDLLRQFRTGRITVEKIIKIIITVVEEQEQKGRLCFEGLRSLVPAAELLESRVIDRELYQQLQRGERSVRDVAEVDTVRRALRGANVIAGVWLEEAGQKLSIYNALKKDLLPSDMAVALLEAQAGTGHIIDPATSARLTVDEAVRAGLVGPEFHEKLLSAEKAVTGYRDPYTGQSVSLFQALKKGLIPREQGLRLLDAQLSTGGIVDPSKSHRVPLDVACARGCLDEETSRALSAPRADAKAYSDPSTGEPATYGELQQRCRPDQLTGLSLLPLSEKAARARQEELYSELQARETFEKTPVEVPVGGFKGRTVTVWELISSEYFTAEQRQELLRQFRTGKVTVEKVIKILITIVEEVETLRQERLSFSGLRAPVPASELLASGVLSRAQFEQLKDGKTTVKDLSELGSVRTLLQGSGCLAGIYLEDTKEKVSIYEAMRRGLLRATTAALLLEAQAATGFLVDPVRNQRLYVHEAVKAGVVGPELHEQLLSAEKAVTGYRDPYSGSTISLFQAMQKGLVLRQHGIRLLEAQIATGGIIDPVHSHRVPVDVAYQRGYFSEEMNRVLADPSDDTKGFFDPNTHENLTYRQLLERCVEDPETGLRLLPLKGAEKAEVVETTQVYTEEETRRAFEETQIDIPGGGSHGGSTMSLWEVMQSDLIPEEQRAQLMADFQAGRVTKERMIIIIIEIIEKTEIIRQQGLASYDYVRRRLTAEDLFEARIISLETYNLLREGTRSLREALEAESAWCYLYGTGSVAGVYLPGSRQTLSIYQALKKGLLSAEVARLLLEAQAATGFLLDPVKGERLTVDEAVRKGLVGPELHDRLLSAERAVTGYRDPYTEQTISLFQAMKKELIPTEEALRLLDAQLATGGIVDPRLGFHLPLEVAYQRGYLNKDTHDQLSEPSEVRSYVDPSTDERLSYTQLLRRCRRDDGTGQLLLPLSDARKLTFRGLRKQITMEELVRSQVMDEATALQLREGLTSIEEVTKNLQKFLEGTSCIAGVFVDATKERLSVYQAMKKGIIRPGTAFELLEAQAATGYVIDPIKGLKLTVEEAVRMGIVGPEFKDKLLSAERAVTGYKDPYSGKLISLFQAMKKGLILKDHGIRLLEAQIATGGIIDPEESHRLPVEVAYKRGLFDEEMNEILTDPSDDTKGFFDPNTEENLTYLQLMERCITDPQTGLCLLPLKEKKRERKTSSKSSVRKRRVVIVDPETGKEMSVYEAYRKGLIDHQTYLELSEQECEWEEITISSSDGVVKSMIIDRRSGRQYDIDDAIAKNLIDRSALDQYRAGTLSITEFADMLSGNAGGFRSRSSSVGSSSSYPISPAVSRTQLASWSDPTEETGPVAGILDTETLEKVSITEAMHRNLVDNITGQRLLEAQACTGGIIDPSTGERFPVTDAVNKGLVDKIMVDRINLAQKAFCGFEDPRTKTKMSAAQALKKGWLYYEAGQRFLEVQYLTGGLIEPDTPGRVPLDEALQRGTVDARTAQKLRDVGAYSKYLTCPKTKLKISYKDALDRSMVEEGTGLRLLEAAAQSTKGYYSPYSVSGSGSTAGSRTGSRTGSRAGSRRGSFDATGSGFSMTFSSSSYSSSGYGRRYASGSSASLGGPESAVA", "lysine labeling ratio R10:1": "1.12 (active)"}
{"target": "CCT5 (lysine site: K514) (UniProt P48643)", "lysine labeling ratio R10:1": 2.42}
{"target": "FLNA (lysine site: K2417) (UniProt P21333)", "lysine labeling ratio R10:1": 4.07}
{"target": "UniProt Q16363 (lysine site: K717)", "lysine labeling ratio R10:1": "0.58 (active)"}
{"target": "ITGAV (lysine site: K149) (UniProt P06756)", "lysine labeling ratio R10:1": 4.46}
{"target": "NUCB1 (lysine site: K364) (UniProt Q02818)", "lysine labeling ratio R10:1": 2.75}
{"target": "SPTAN1 (lysine site: K1546) (UniProt Q13813)", "lysine labeling ratio R10:1": "0.8 (active)"}
{"target": "FLNB (lysine site: K681) (UniProt O75369)", "lysine labeling ratio R10:1": 2.09}
{"target": "SEMA3C (lysine site: K570) (UniProt Q99985)", "lysine labeling ratio R10:1": 8.1}
{"target": "HNRNPL (lysine site: K269) (UniProt P14866)", "lysine labeling ratio R10:1": 2.23}
{"target": "SUB1 (lysine site: K68) (UniProt P53999)", "lysine labeling ratio R10:1": 8.07}
{"target": "RPL3 (lysine site: K250) (UniProt P39023)", "lysine labeling ratio R10:1": 2.54}
{"target": "NLRX1 (lysine site: K301) (UniProt Q86UT6)", "lysine labeling ratio R10:1": 2.38}
{"target": "GAS1 (lysine site: K192) (UniProt P54826)", "lysine labeling ratio R10:1": "1.34 (active)"}
{"target": "ITGB1 (lysine site: K72) (UniProt P05556)", "lysine labeling ratio R10:1": "1.91 (active)"}
{"target": "ITGA2 (lysine site: K603) (UniProt P17301)", "lysine labeling ratio R10:1": "1.54 (active)"}
{"target": "EDIL3 (lysine site: K263) (UniProt O43854)", "lysine labeling ratio R10:1": 2.69}
{"target": "ITGB1 (lysine site: K87) (UniProt P05556)", "lysine labeling ratio R10:1": 2.04}
{"target": "MYH9 (lysine site: K1387) (UniProt P35579)", "lysine labeling ratio R10:1": "1.88 (active)"}
{"target": "TGFBI (lysine site: K676) (UniProt Q15582)", "lysine labeling ratio R10:1": 3.4}
{"target": "FOLR1 (lysine site: K46) (UniProt P15328)", "sequence (P15328 whole entry, looked up)": "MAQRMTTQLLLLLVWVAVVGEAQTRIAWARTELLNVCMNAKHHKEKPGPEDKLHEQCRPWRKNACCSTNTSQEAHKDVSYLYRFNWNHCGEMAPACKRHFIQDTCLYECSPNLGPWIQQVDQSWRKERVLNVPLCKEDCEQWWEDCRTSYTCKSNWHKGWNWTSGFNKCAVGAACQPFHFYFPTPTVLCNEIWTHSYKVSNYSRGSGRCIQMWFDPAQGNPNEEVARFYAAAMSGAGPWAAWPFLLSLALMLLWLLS", "lysine labeling ratio R10:1": 12.6}
{"target": "UniProt Q15149 (lysine site: K2706)", "lysine labeling ratio R10:1": 3.69}
{"target": "NEGR1 (lysine site: K231) (UniProt Q7Z3B1)", "lysine labeling ratio R10:1": "0.868 (active)"}
{"target": "SDC4 (lysine site: K114) (UniProt P31431)", "lysine labeling ratio R10:1": 3.81}
{"target": "RPS3A (lysine site: K152) (UniProt P61247)", "lysine labeling ratio R10:1": 3.85}
{"target": "UniProt Q00341 (lysine site: K1066)", "lysine labeling ratio R10:1": 6.11}
{"target": "XRCC6 (lysine site: K582) (UniProt P12956)", "lysine labeling ratio R10:1": "1.52 (active)"}
{"target": "TLN1 (lysine site: K1332) (UniProt Q9Y490)", "lysine labeling ratio R10:1": 5.83}
{"target": "FOLR1 (lysine site: K136) (UniProt P15328)", "lysine labeling ratio R10:1": 7.36}
{"target": "RPL5 (lysine site: K283) (UniProt P46777)", "lysine labeling ratio R10:1": "1.68 (active)"}
{"target": "LRP1 (lysine site: K806) (UniProt Q07954)", "lysine labeling ratio R10:1": "1.57 (active)"}
{"target": "UniProt Q8WXI7 (lysine site: K13246)", "lysine labeling ratio R10:1": 5.01}
{"target": "UniProt O00487 (lysine site: K154)", "lysine labeling ratio R10:1": "0.527 (active)"}
{"target": "UniProt Q8WXD0 (lysine site: K130)", "lysine labeling ratio R10:1": "1.74 (active)"}
{"target": "THRAP3 (lysine site: K486) (UniProt Q9Y2W1)", "lysine labeling ratio R10:1": "1.7 (active)"}
